Compounds with a hit are over-represented: about 2.4% of the library has one in this group of screens.
A3A deaminase: human APOBEC3A DNA deaminase inhibition | 0.41% of 330,000 active | P31941 | recombinant A3A, FAM/TAMRA ssDNA deamination fluorescence | AID 493011 | inhibition, % at 20 µM;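 active = at least 40% inhibition at 20 µM here, with at most 30% in a related deaminase screen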
Target sequence (P31941 whole entry, looked up): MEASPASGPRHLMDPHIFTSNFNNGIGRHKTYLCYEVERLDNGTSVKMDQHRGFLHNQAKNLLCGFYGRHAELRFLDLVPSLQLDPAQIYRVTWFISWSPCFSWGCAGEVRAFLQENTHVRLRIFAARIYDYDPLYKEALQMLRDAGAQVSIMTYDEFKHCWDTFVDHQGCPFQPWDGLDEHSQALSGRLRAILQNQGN
NRP1-CendR mod: NRP-1/CendR interaction modulation; O14786; FAM-RPARPAR peptide binding to NRP-1, fluorescence polarization; inhibition, % at 25 µM; 0.85% of 360,000 active; AID 602438;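 active = inhibition or corrected inhibition above about 18%, plus a signal ratio from 0.5 to 1.5, limit read from the data, passing the limit was not always enough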
ADAM17 inh: ADAM17 inhibition, QFRET primary screen | recombinant ADAM17, EDANS/DABCYL FRET peptide cleavage | inhibition, % at 6.95 µM | 0.83% of 370,000 active;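 active = inhibition above the mean of compounds lying between control limits plus 3 SD, set per campaign, cut at about 8.5% in these data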
A3G deaminase: APOBEC3G (human) deaminase inhibition | 0.28% of 330,000 active | recombinant A3G, ssDNA deamination FAM/TAMRA fluorescence | inhibition, % at 20 µM;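 active = inhibition of at least 40% at 20 µM, with no more than 30% in the related APOBEC3A deaminase screen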
Target sequence (Q9HC16 whole entry, looked up): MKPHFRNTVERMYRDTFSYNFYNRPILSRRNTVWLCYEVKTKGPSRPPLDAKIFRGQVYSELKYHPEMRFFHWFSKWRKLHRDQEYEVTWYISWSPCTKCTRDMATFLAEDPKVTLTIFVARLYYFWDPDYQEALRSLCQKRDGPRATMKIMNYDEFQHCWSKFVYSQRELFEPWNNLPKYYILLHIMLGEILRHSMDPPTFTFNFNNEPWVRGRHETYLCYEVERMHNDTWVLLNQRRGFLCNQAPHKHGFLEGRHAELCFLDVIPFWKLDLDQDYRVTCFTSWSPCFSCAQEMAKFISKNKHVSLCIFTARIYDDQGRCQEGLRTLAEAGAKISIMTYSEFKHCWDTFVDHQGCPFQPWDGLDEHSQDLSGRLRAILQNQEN
ADAM10 inh: ADAM10 inhibition, QFRET primary screen; AID 720582; 0.62% of 370,000 active; O14672; inhibition, % at 7 µM; recombinant ADAM10, EDANS/DABCYL FRET peptide cleavage, 3 h;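 active = inhibition above a per-campaign cutoff equal to the mean of compounds falling between control-based bounds plus 3 SD, cut at about 20% in these data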
ADAM10 confirm: human ADAM10 inhibition, confirmation; ADAM10 QFRET peptide cleavage, EDANS fluorescence; inhibition, % at 6.95 µM; shares compounds with ADAM10 inh; 1% of 2,100 active;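 active = inhibition above about 20% chosen separately for each screening run, limit read from the data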
ADAM17 ctr: ADAM17 inhibition, counter-screen for ADAM10 exosite hits | shares compounds with ADAM10 inh | ADAM17 QFRET peptide cleavage, EDANS fluorescence | inhibition, % at 6.95 µM | 0.5% of 2,100 active;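 active = mean triplicate inhibition above the solvent-only control wells' mean plus 3 SD, cut at about 12% in these data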
ADAM10 counter: ADAM10 inhibition, counter-screen for ADAM17 exosite hits; inhibition, % at 6.95 µM; 47% of 2,900 active; shares compounds with ADAM17 inh; recombinant ADAM10, EDANS/DABCYL FRET peptide cleavage, 3 h;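 active = mean inhibition over the triplicate runs exceeds the activity threshold set in the earlier primary screen, cut at about 20% in these data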
ADAM17 confirm: confirmation of inhibitors of human ADAM17; recombinant ADAM17, EDANS/DABCYL QFRET peptide cleavage; inhibition, % at 6.95 µM; shares compounds with ADAM17 inh; 65% of 2,900 active;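 active = mean inhibition across replicates above the hit cutoff set in the primary screen, cut at about 8.5% in these data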
Of the large screens only hits and unclear results are named; the others gave an inactive call (follow-up assays come after a bar, where shown).

FC(F)Sc1ccc(NC(=S)NC2CCCCC2)cc1	ADAM17 inh 14.0, ADAM10 inh 25.5 | ADAM10 confirm inactive | ADAM17 ctr inactive | ADAM10 counter inactive | ADAM17 confirm 10.6
COc1ccc(C(C)=O)cc1CC1(C)C(=O)Nc2ccc(-c3cccc(C(F)(F)F)c3)cc21 (centres undefined)	ADAM17 inh 9.8, ADAM10 inh 27.0 (no result: A3A deaminase, A3G deaminase) | ADAM10 confirm inactive | ADAM17 ctr inactive | ADAM10 counter 24.1 | ADAM17 confirm 14.2
COC(=O)[C@H](Cc1ccccc1)N1CC=CS1(=O)=O	none (no result: A3A deaminase, NRP1-CendR mod, A3G deaminase)
CCn1c2ccccc2c2cc(NS(=O)(=O)c3ccccc3C)ccc21	ADAM17 inh 9.4, ADAM10 inh 24.6 | ADAM10 confirm inactive | ADAM17 ctr inactive | ADAM10 counter 20.9 | ADAM17 confirm 12.2
CC(=O)Nc1ccccc1N(CC(O)Cn1c2ccccc2c2ccccc21)S(=O)(=O)c1ccc(C)cc1 (centres undefined)	ADAM17 inh 12.9, ADAM10 inh 24.9 | ADAM10 confirm inactive | ADAM17 ctr inactive | ADAM10 counter 37.7 | ADAM17 confirm 23.3
COc1cc(CN2CCN(c3cccc(C)c3C)CC2)cc(Br)c1O	ADAM17 inh 9.8, ADAM10 inh 24 | ADAM10 confirm inactive | ADAM17 ctr inactive | ADAM10 counter 22 | ADAM17 confirm 11
CNc1ccc(C=C2C=Cc3ccccc32)cc1	ADAM17 inh 13, ADAM10 inh 41 (no result: A3A deaminase, A3G deaminase) | ADAM10 confirm inactive | ADAM17 ctr inactive | ADAM10 counter 46 | ADAM17 confirm 18
COc1ccc(C(c2nnnn2Cc2ccccc2)N2CCN(C/C=C/c3ccccc3)CC2)cc1 (centres undefined)	ADAM17 inh 12, ADAM10 inh 24 (no result: A3A deaminase, A3G deaminase) | ADAM10 confirm inactive | ADAM17 ctr inactive | ADAM10 counter inactive | ADAM17 confirm 11
CCCC1CCC2(CC1)CCC2OC(=S)Nc1ccccc1OC (centres undefined)	none (no result: A3A deaminase, NRP1-CendR mod, A3G deaminase)
Cc1ccc(S(=O)(=O)N2CCCCC2)cc1NC(=O)Nc1ccc(Cl)cc1Cl	none
CC(C)C(=O)NC(=S)/C=C1/N(C)c2ccccc2C1(C)C	none
COc1cccc(CN(C(=O)Cc2c[nH]c3ccccc23)C(C(=O)NC2CCCCC2)c2ccc(C)o2)c1 (centres undefined)	ADAM17 inh 11, ADAM10 inh 22 | ADAM10 confirm inactive | ADAM17 ctr inactive | ADAM10 counter 33 | ADAM17 confirm 16
C=CCNc1cccc2c1S(=O)(=O)N[C@H](CC(C)C)CO2	none (no result: A3A deaminase, NRP1-CendR mod, A3G deaminase)
CN(C)S(=O)(=O)c1cccc(NC(=O)CCCSc2ccccc2)c1	none
O=C(C(=O)N1CCN(S(=O)(=O)c2ccccc2)CC1)c1cccc(C(F)(F)F)c1	none (no result: A3A deaminase, NRP1-CendR mod, A3G deaminase)
CCCCC[C@@H](C)N1C[C@@H](COCc2ccccc2)Oc2cc(N3CC[C@H](O)C3)ccc2S1(=O)=O	ADAM17 inh 9.1, ADAM10 inh 22.3 (no result: A3A deaminase, A3G deaminase) | ADAM10 confirm inactive | ADAM17 ctr inactive | ADAM10 counter 34.3 | ADAM17 confirm 17.5
O=C(Nc1nc2ccccc2s1)C1CCCN1S(=O)(=O)c1ccc(Cl)cc1 (centres undefined)	ADAM17 inh 11.3, ADAM10 inh 30.5 | ADAM10 confirm inactive | ADAM17 ctr inactive | ADAM10 counter 32.8 | ADAM17 confirm 16.5
CCCCNC(=O)C[C@H]1C[C@@]2(C(=O)OC)C(=C[C@H](C(C)(C)C)O[C@@H]2C)N(CCc2ccc(OC)c(OC)c2)C1=O	none (no result: A3A deaminase, NRP1-CendR mod, A3G deaminase)
O=[N+]([O-])c1cc(S(=O)(=O)Nc2ccccc2)ccc1N1CCN(c2ccccc2)CC1	ADAM17 inh 11, ADAM10 inh 24 | ADAM10 confirm inactive | ADAM17 ctr inactive | ADAM10 counter 38 | ADAM17 confirm 21
O=C(Nc1cccc(C(F)(F)F)c1)N1CCC(c2nc(-c3ccc(F)cc3)no2)CC1	ADAM17 inh 9.6, ADAM10 inh 21 | ADAM10 confirm inactive | ADAM17 ctr inactive | ADAM10 counter 34 | ADAM17 confirm 17
CSc1cccc(NC(=O)/C=C/c2ccc(Cl)cc2)c1	ADAM17 inh 13.6, ADAM10 inh 22.2 | ADAM10 confirm inactive | ADAM17 ctr inactive | ADAM10 counter 44.9 | ADAM17 confirm 15.8
O=C(Oc1cccc(/C=N/Nc2nc(Nc3ccccc3)nc(N3CCOCC3)n2)c1)c1ccco1	ADAM17 inh 8.8, ADAM10 inh 22 | ADAM10 confirm inactive | ADAM17 ctr inactive | ADAM10 counter 41 | ADAM17 confirm 23
N#CC1=C(N)NC(SCC(=O)Nc2ccc(Br)cc2)=C(C#N)C12CCCCC2	ADAM17 inh 11.4, ADAM10 inh 21.7 | ADAM10 confirm inactive | ADAM17 ctr inactive | ADAM10 counter 29.8 | ADAM17 confirm 19.5
CN(CCCOC(=O)c1cc2ccccc2o1)C1CN(Cc2cn(Cc3ccccc3Cl)nn2)S(=O)(=O)C1 (centres undefined)	none (no result: A3A deaminase, NRP1-CendR mod, A3G deaminase)
O=C(CC1(O)C(=O)Nc2ccccc21)c1ccccc1O (centres undefined)	none
O=C(NC1CC1)C1=C[C@@H](c2ccccc2)C[C@@H](OCc2ccc(CO)cc2)O1	none
C=CCC[C@H](Cc1ccc(F)cc1)C(=O)OC[C@H](Cc1c[nH]c2ccccc12)NC(=O)[C@@H](CC=C)CC(=O)N(CCO)Cc1ccccc1	ADAM17 inh 14.2, ADAM10 inh 26.7 | ADAM10 confirm inactive | ADAM17 ctr inactive | ADAM10 counter 40.3 | ADAM17 confirm 20.2
Cc1ccc(S(=O)(=O)N2CCCC2C(=O)Nc2nc3ccccc3s2)cc1 (centres undefined)	none (no result: ADAM17 inh, ADAM10 inh)
COc1ccc([N+](=O)[O-])cc1NC(=O)Nc1cccc(Cl)c1	none
CN1CCN(c2ccc([N+](=O)[O-])c(-n3nc(-c4ccccc4)c4ccccc4c3=O)c2)CC1	ADAM17 inh 12.5, ADAM10 inh 20.5 | ADAM10 confirm inactive | ADAM17 ctr inactive | ADAM10 counter inactive | ADAM17 confirm 9.7
Cn1c(CC(=O)Nc2ccccc2F)nnc1SCC(=O)NC1CCCC1	none

Bioassay records as filed in PubChem.
